Source: PubChem BioAssay AID488969 (Vanderbilt High Throughput Screening Facility, 2010)
The full ranking holds about 110,000 compounds; the median of “z-score” is about -0.1, and the highest 2% start at about 2. Only a selection was taken, and the highest values are over-represented in it overall. The source made the active and inactive calls.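 Rule for the calls: active = z-score in the third read window above 3 or below -3; inactive = the rest.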

Each molecule was assayed against Metabotropic glutamate receptor 8 (Rattus norvegicus) (UniProt P70579) (assay: rat mGluR8 modulators via GIRK flux, primary screen, cell-based, thallium flux, HTS (AID 488969)). Conditions: HEK293 rat mGluR8, GIRK (G protein-gated inwardly rectifying potassium channel) thallium flux, FluoZin2; at 10 µM; stronger effect = higher value; submaximal glutamate (EC20) added with thallium.
Chain of Metabotropic glutamate receptor 8 (Rattus norvegicus) (P70579 whole entry, looked up): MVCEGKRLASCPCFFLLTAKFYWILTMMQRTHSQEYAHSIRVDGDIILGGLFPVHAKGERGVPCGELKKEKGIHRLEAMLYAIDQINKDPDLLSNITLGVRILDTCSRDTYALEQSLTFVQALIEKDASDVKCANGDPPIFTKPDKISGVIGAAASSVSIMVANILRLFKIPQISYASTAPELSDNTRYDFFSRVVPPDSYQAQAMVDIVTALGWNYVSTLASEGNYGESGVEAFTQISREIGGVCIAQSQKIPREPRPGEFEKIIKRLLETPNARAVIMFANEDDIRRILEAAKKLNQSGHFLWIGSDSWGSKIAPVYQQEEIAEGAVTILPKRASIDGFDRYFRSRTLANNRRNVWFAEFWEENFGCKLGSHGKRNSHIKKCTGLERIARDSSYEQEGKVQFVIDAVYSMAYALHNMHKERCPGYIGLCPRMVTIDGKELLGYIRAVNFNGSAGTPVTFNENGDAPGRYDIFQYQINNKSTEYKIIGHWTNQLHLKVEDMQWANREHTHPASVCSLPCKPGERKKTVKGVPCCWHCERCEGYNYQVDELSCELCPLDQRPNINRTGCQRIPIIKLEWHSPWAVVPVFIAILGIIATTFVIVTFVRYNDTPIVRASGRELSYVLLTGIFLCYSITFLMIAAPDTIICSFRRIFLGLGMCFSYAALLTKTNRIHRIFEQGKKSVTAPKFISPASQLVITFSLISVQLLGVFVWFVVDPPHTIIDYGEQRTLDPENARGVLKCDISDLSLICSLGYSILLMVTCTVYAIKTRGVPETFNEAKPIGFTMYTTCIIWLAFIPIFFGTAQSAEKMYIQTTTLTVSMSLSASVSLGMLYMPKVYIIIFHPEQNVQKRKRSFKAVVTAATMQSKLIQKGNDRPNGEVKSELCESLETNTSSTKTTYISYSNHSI

Row | SMILES | z-score
1 | O=C(COc1ccccc1Cl)Nc1nc(-c2cccs2)cs1 | 0.4
2 | COC(=O)c1cc(=O)n(CCc2ccc(OC)c(OC)c2)c(=Nc2ccc(F)c(Cl)c2)s1 | 0.363
3 | COc1ccc2occ(C(=O)c3ccc(N=C(C)N(C)C)cc3)c2c1 | 3.46 (active)
4 | CC(=O)Nc1cccc(Oc2cc(C#N)c(C#N)cc2N2CCCCCC2)c1 | 2.07
5 | CCCn1c(SCC(=O)N2N=C3/C(=C/c4ccc(OC)cc4)CCCC3C2c2ccc(OC)cc2)n[nH]c1=O (stereo not given) | -0.0176
6 | N#Cc1c(N)nc2c(c1-c1ccncc1)CCCC2 | -0.232
7 | Cc1ccn2c(NC3CCCCC3)c(C)nc2c1 | -0.312
8 | CCN1C2=NCCCN2c2ccccc21 | 0.0152
9 | COc1ccc2cc(C(c3nnnn3C3CCCCC3)N3CCCCCC3)c3nnnn3c2c1 (stereo not given) | -0.929
10 | Nc1ccc(Sc2cnn(-c3ccccc3)c(=O)c2Cl)cc1 | -2.01
11 | CC1CC2=C(CC1/C=N/NC(N)=S)C(C)(C)CCC2 (stereo not given) | 3.44 (active)
12 | O=C(Nc1ccc2c(c1)OCO2)c1cc2nc(C3CC3)cc(C(F)(F)F)n2n1 | -0.167
13 | COC(=O)c1cn(CC(=O)N2CCCCC2C)c2ccccc12 (stereo not given) | -0.213
14 | CCN=c1scc(-c2ccco2)n1/N=C/c1ccc(OC)c(O)c1 | 0.709
15 | O=C(CSc1nc2ccccc2c(=O)n1-c1ccc(F)cc1)Nc1ccc(N2CCOCC2)cc1 | -0.000577
16 | Cc1cc(C(=O)CSc2n[nH]c(N)n2)c(C)n1-c1cc(F)ccc1F | 6.6 (active)
17 | CCOC(=O)C(NC(=O)CC)(N1CCc2ccccc2C1)C(F)(F)F (stereo not given) | -0.138
18 | CCOC(=O)c1c(NC(=S)Nc2ccccc2)sc2c1CC(C)(C)SC2 | -0.0674
19 | Cc1nnc(SCC(=O)Nc2ccccc2N2CCOCC2)s1 | -0.0127
20 | O=C(CCn1cccc1)Nc1cc(F)ccc1F | -0.224
21 | O=C(c1cc2sccc2n1Cc1ccc(F)cc1)N1CCCc2ccccc21 | 0.225
22 | CCOCC(=O)Nc1c(C(=O)OCC)oc2ccccc12 | -0.215
23 | CCCCc1ccc(-c2csc(/C(C#N)=C/c3ccco3)n2)cc1 | -0.275
24 | Nc1ncn(C23CC4CC(CC(C4)C2)C3)n1 | -0.106

Row | SMILES | z-score
25 | CCCCNC(=S)NNC(=O)c1csc(C(C)C)c1 | 0.133
26 | CCOc1cc(/C=N/NC(=O)CNc2ccc(C)cc2)ccc1OC(=O)c1ccccc1 | 0.0308
27 | CC1(c2ccccc2)CC(C)(C)N(C(=O)CSc2nnc(N)s2)c2ccccc21 (stereo not given) | -0.521
28 | CCOc1ccc(CNc2ncnc(N)n2)cc1 | -0.398
29 | Cc1ccc(NC(=O)COC(=O)CNC(=O)c2cccc([N+](=O)[O-])c2)cc1S(=O)(=O)N1CCCCCC1 | 0.745
30 | COc1ccc(CCNC(=O)c2ccc(-c3ccc([N+](=O)[O-])cc3)o2)cc1OC | -0.544
31 | Clc1ccc(-c2nnc(NC3=NCCCCC3)o2)cc1 | 0.0658
32 | CC(C)CCn1c(Cl)nc2c1c(=O)n(C)c(=O)n2C | 2.04
33 | O=C(Nc1cnc2ccccn2c1=O)c1ccc(F)cc1 | -0.0283
34 | Clc1ccc(OCc2cc(-c3ccccc3)no2)cc1Cl | -0.0469
35 | CCCN1C(=O)/C(=C/c2ccco2)SC1=Nc1ccc(OC)cc1 | -0.105
36 | O=C1C2CCCCC2C(=O)N1c1cccc(OS(=O)(=O)c2ccccc2)c1 (stereo not given) | -0.275
37 | Cc1ccccc1-c1nnn(CC(=O)N2CCN(S(=O)(=O)c3ccc(Cl)cc3)CC2)n1 | -0.031
38 | O=C(NCc1ccc2c(c1)OCO2)C1CCN(Cc2cnn(-c3ccccc3)c2-n2cccc2)CC1 | 3.14 (active)
39 | CC(C)Oc1cccc(C(=O)NC(=S)Nc2ccc3c4c(cccc24)CC3)c1 | 1.24
40 | O=C(CN1CCOCCOCCOCC1)Nc1ccccc1 | 0.274
41 | CCOc1ccc(NC(=O)CCCN2C(=S)NC(C)(C)CC2C)cc1 (stereo not given) | -0.466
42 | C=CCNC(=S)Nc1nc2c(cc1C(=O)OCC)CCCC2 | 7.76 (active)
43 | CCS/C(N)=N/N=C/c1cc(C)ccc1O | -0.389
44 | CCOC(=O)Cn1c(=O)oc2cc(S(=O)(=O)NCCCc3ccccc3)ccc21 | 3.36 (active)
45 | O=C(Nc1cccc2ccccc12)N1CCN(c2ccccc2)CC1 | -0.177
46 | CCOc1cc(C(=S)N2CCC(O)CC2)ccc1OS(=O)(=O)c1ccc(Br)cc1 | 0.875
47 | CCOC(=O)c1c(NS(=O)(=O)c2cccc(OC)c2)sc2c1CCC2 | 16.9 (active)
48 | Cc1cccc(C(=O)Nc2nnc(SCC(=O)Nc3ccc4c(c3)oc3ccccc34)s2)c1 | -0.242

Row | SMILES | z-score
49 | O=C(CNC(=S)NC(=O)c1ccc(F)cc1)c1ccccc1 | -0.0791
50 | COC(=O)c1ccc(/C=N\N2CCN(Cc3ccc(C)cc3)CC2)cc1 | -0.269
51 | Cc1ccc(Cl)cc1NC1=C/C(=N\S(=O)(=O)c2cccs2)c2ccccc2C1=O | -0.209
52 | CCC(C)c1ccccc1NC(=O)COC(=O)c1ccc2c(c1)S(=O)(=O)c1ccccc1C2=O (stereo not given) | 2.17
53 | CC(NC(=O)COc1ccccc1)C1COc2ccccc2O1 (stereo not given) | -0.67
54 | CN(CCC#N)C(=O)Cn1nc(Cc2ccncc2)c2ccccc2c1=O | 1.89
55 | COc1ccc(-n2c(SCCC(=O)O)nnc2-c2ccncc2)cc1 | 0.658
56 | CCc1ccccc1N(C)C(=O)CCc1nc(-c2ccc(C)cc2)no1 | 2.44
57 | CCC/C(=N\NC(=O)c1ccccc1C)c1ccccc1 | -0.166
58 | COc1nc2ccccc2c(=O)n1OCC(C)C | 0.0226
59 | COc1ccccc1NC(=S)NC(=O)CCCOc1ccc(Cl)cc1Cl | -0.0968
60 | CC(=O)C1=C(c2ccccc2)NC(=O)NC1c1ccccc1OCC#N (stereo not given) | 1.96
61 | CCOC(=O)C(CC)(CC)/C(C)=N/NC(=O)CC#N | 0.316
62 | COC(=O)c1ccccc1NC(=O)CSc1nnc(Cc2ccc(Cl)cc2)o1 | -0.323
63 | O=c1c2c(-c3cccs3)csc2ncn1-c1ccccc1 | -0.0624
64 | COc1ccc(C(=O)Nc2nc3ccc4nc(C)sc4c3s2)cc1 | -0.0988
65 | CCOC(=O)C1CCc2sc(N)c(C#N)c21 (stereo not given) | 2.38
66 | CC(=O)c1cccc(NC(=O)C2CC(c3ccc(F)cc3)=NO2)c1 (stereo not given) | -0.0875
67 | CC1(C)CC2CC(C)(CN2C(=O)NC(=O)c2ccccc2)C1 (stereo not given) | -0.259
68 | N#CCSc1nc2ccc(N3CCOCC3)cc2c(=O)n1CCc1ccccc1 | 4.95 (active)
69 | O=C(O)C1C2C=CC(C2)C1C(=O)NC1CCN(Cc2ccccc2)CC1 (stereo not given) | 0.581
70 | O=C(CN1C(=O)/C(=C/c2ccccc2F)Oc2ccccc21)N1CCN(c2ccccn2)CC1 | 6.44 (active)
71 | Brc1ccc(CN2C3=NCCCN3c3ccccc32)cc1 | 0.755
72 | Cn1nc(C(=O)NC2CCCCCC2)ccc1=O | 1.32

Row | SMILES | z-score
73 | CCOC(=O)C1CCCN(C(=S)Nc2cccc(Cl)c2C)C1 (stereo not given) | -0.429
74 | C=CCNC(=S)NNC(=O)c1ccccc1 | -0.00102
75 | CN(C)/C=N/C(=S)Nc1ccc(Br)cc1F | 1.46
76 | CCOC(=O)Cn1c(=N)n(CCOc2cccc(C)c2)c2ccccc21 | 3.95 (active)
77 | COC(=O)C1C2C=CC3(CN(C4CCCC4)C(=O)C13)O2 (stereo not given) | -1.65
78 | CN(C)S(=O)(=O)N(CC(=O)Nc1ccccc1F)c1ccccc1 | 0.148
79 | COCCN=C1Sc2nc3c(C)cccc3cc2CN1Cc1ccco1 | 0.0241
80 | CCS(=O)CCSC(=N)N (stereo not given) | -0.0992
81 | O=C(NC1CCCCC1)N(C1=NCCCCC1)c1ccc(Br)cc1 | -0.204
82 | CNC(=S)N/N=C/c1ccc(C(C)C)cc1 | 3.01 (active)
83 | COc1ccc(CCNC(=O)C2CCCN(S(=O)(=O)c3cnc[nH]3)C2)cc1OC (stereo not given) | -0.0112
84 | CCOC(=O)Cn1c(=N)n(Cc2ccccc2F)c2ccccc21 | 3.72 (active)
85 | Cc1cccc(N2C(=O)CC(Sc3nc(-c4ccccc4)c4cc(Cl)ccc4n3)C2=O)c1 (stereo not given) | -0.887
86 | Fc1ccc2nc(Nc3nc4c(F)cccc4s3)sc2c1 | 4.98 (active)
87 | COC(=O)c1cc(=O)n(CCc2ccccc2F)c(=Nc2ccc(F)c(Cl)c2)s1 | -0.11
88 | CCOC(=O)c1c(NC(=O)CSc2nncs2)sc(C)c1-c1ccccc1 | -0.117
89 | O=S(=O)(NCc1csc(-c2cccnc2)n1)c1ccc(Cl)s1 | 0.124
90 | CCCCNC(=O)Cn1nc([N+](=O)[O-])c([N+](=O)[O-])c1C | -0.27
91 | O=C(CSc1nc2ccccc2[nH]1)NC1CCCc2ccccc21 (stereo not given) | 2.41
92 | Cc1ccc(-n2nnnc2-c2cnn(-c3cccc(F)c3)c2C(F)(F)F)cc1 | 0.0555
93 | O=C(CSc1ncnc2sc3c(c12)CCCCC3)NCc1ccco1 | 1.08
94 | O=C(NCC1COc2ccccc2O1)c1ccccc1 (stereo not given) | 0.298
95 | O=C(NC(=S)Nc1nc2c(s1)CSc1ccccc1-2)c1ccccc1 | 0.384
96 | Cc1c(NC(=O)c2cc3nc(-c4ccc(Br)cc4)cc(C(F)(F)F)n3n2)c(=O)n(-c2ccccc2)n1C | -0.51

Row | SMILES | z-score
97 | O=C(NN=C1c2ccccc2-c2ccccc21)c1ccccc1Br | 5.82 (active)
98 | S=C(Nc1ccccc1)Nc1ccc(Cl)cc1Cl | 1.43
99 | CCCCN(CCCC)S(=O)(=O)c1ccc(NC(=O)c2cccs2)cc1 | 0.572
100 | CC(OC(=O)CCc1nc2ccccc2c(=O)[nH]1)C(=O)NC1CCCC1 (stereo not given) | -0.356
101 | Cc1ccc(Cl)cc1NC1=NC(=S)N(C(C)C)C12CCCCC2 | 0.728
102 | COC(=O)c1ccc2c(=O)n(C3CCCCC3)c(SCC#N)nc2c1 | 3.63 (active)
103 | CCCc1cc(C(=O)Nc2sc3c(c2C#N)CCC3)no1 | 2.21
104 | O=C(Nc1nc(-c2cc(Cl)sc2Cl)cs1)c1ccc(Br)s1 | 0.0927
105 | O=C(CCCSc1nc2ccccc2[nH]1)NCc1ccc(Cl)cc1 | -0.328
106 | Cc1[nH]c(=O)[nH]c(=O)c1/C=C/C(=O)OCC(C)C | 0.104
107 | CCc1cccc(Nc2c([N+](=O)[O-])cc(C(=O)N3CC(=O)Nc4ccccc43)cc2[N+](=O)[O-])c1 | -1.1
108 | COc1ccc(-c2[nH]ncc2/C=N\NC(=O)c2ccc(C(C)(C)C)cc2)cc1OC | -0.413
109 | N#CCSc1nnc(-c2ccccc2O)n1Cc1ccccc1 | -0.264
110 | CC1(C)CC(=O)c2cnc(N3CCc4ccccc4C3)nc2C1 | 0.63
111 | Cc1ccc(CNC(=O)c2ccccc2NS(C)(=O)=O)cc1 | -0.309
112 | Cn1c(SCc2nnc(-c3ccc(F)cc3)o2)nnc1C1COc2ccccc2O1 (stereo not given) | -0.382
113 | CCCCCN1C2=NCCN2c2ccccc21 | 0.394
114 | O=C(CN1CCOCC1)Nc1ccc(C2CCCCC2)cc1 | 2.23
115 | N#CCCN(Cc1ccccc1)C(=S)NC(=O)c1ccccc1 | 2.39
116 | CCOC(=O)c1cnc(-c2ccccc2)nc1Oc1ccc(Cl)cc1 | -0.241
117 | CC(=O)N(c1ccccc1)c1nc(C)cc(C)c1C#N | -0.111
118 | C=CCNC(=S)Nc1sc2c(c1C(=O)OCC)CC(C)(CC)OC2 (stereo not given) | 2.22
119 | CC(=O)c1nc(N2C(=O)CC(Cc3ccc(C)cc3)C2=O)sc1C (stereo not given) | -0.714
120 | S=C(Nc1ccc(Cl)cc1)c1sc(N2CCCCC2)nc1N1CCOCC1 | -0.435
